Assay results as given in the supplement of paper PMC6555819.

Columns and labels:
Test in all cases: PBM binding z-score (relative to random genomic background probes); higher = stronger binding; sequences stand for … in GC…GCGATTGACAGCGTAGAATGAAGG
[1] = test system: FXR:RXRa (NR concentration 270 nM, RXRa partner concentration 90 nM)
How it was run: (§1)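 Regression normalization was applied to scanned fluorescence from custom Agilent 4×180K protein-binding microarrays. Before scanning, arrays were incubated 1 h with ligand-free nuclear receptor dimers, and binding was detected with antibodies against each partner (one per run). Binding z-scores use the random background probes as reference.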

[2] = test system: LXRa:RXRa (NR concentration 270 nM, RXRa partner concentration 90 nM)
How it was run: as §1

[3] = test system: LXRa homodimer (NR concentration 270 nM)
How it was run: as §1

[4] = test system: LXRb:RXRa (NR concentration 270 nM, RXRa partner concentration 90 nM)
How it was run: as §1

[5] = test system: LXRb homodimer (NR concentration 270 nM)
How it was run: as §1

[6] = test system: PPARa:RXRa (NR concentration 270 nM, RXRa partner concentration 90 nM)
How it was run: as §1

[7] = test system: PPARg:RXRa (NR concentration 180 nM, RXRa partner concentration 90 nM)
How it was run: as §1

[8] = test system: PPARg:RXRa 270nM:90nM, anti-RXR (NR concentration 270 nM, RXRa partner concentration 90 nM)
How it was run: as §1

[9] = test system: PPARg:RXRa 30nM:10nM, anti-RXR (NR concentration 30 nM, RXRa partner concentration 10 nM)
How it was run: as §1

[10] = test system: PPARg:RXRa 90nM:30nM, anti-RXR (NR concentration 90 nM, RXRa partner concentration 30 nM)
How it was run: as §1

[11] = test system: PPARg:RXRa DBDmut IVT, anti-RXR (DBD mutation: RXRa K156A/R161A, NR concentration 270 nM, RXRa partner concentration 90 nM)
How it was run: as §1

[12] = test system: PPARg:RXRa IVT, anti-PPARg (NR concentration 270 nM, RXRa partner concentration 90 nM)
How it was run: as §1

[13] = test system: PPARg DBDmut:RXRa IVT, anti-PPARg (DBD mutation: PPARg1 K132A/R137A, NR concentration 270 nM, RXRa partner concentration 90 nM)
How it was run: as §1

[14] = test system: PPARg DBDmut IVT, anti-PPARg (DBD mutation: PPARg1 K132A/R137A, NR concentration 270 nM)
How it was run: as §1

[15] = test system: PPARg homodimer (NR concentration 180 nM)
How it was run: as §1

[16] = test system: PXR:RXRa (NR concentration 270 nM, RXRa partner concentration 90 nM)
How it was run: as §1

[17] = test system: PXR homodimer (NR concentration 270 nM)
How it was run: as §1

[18] = test system: RARa:RXR (NR concentration 270 nM, RXRa partner concentration 90 nM)
How it was run: as §1

[19] = test system: RARa homodimer (NR concentration 270 nM)
How it was run: as §1

[20] = test system: RARb:RXRa (NR concentration 270 nM, RXRa partner concentration 90 nM)
How it was run: as §1

Sequence	PBM binding z-score [1]	PBM binding z-score [2]	PBM binding z-score [3]	PBM binding z-score [4]	PBM binding z-score [5]	PBM binding z-score [6]	PBM binding z-score [7]	PBM binding z-score [8]	PBM binding z-score [9]	PBM binding z-score [10]	PBM binding z-score [11]	PBM binding z-score [12]	PBM binding z-score [13]	PBM binding z-score [14]	PBM binding z-score [15]	PBM binding z-score [16]	PBM binding z-score [17]	PBM binding z-score [18]	PBM binding z-score [19]	PBM binding z-score [20]
CAAACTATGTCACGAAAGGTCAAAGTCGAATGAC	5.77	6.78	6.81	6.18	2.79	6.44	6.17	5.88	3.01	4.94	5.09	5.93	3	0.957	3.47	6.07	2.12	6.01	2.87	4.92
CCTACTGGGCCAGTCAGAGGTCATTGATCATATG	2.43	3.71	5.39	3.58	-0.105	3.66	2.18	3.32	0.876	2.2	3.73	3.52	-0.533	-0.399	2.3	4.85	1.42	4.37	0.375	2.92
CCGGCTGGGGCAGAAAGGTTACCATACCATCCGG	0.0889	0.439	-0.422	0.64	-1.29	1.61	0.79	1.64	-0.158	1.06	-0.851	-0.138	-1.63	-1.34	0.44	0.704	-0.199	1.52	-0.576	1.85
TAGCCTAGGTCATGGGCCATTATACCACGCGAAC	4.64	3.37	0.43	2.95	0.468	4.24	4.34	4.26	1.44	2.97	1.69	3.57	0.221	-0.316	1.41	1.81	-0.0788	2.65	-0.113	3.98
GGAATGAGGGCAAAGTTGATAGCATCTGTCGACG	1.58	1.26	-0.314	1.11	-0.0126	4.51	7.74	7.45	6.47	8.36	5.52	4.71	1.48	0.0505	0.811	1.43	0.53	1.95	0.171	2.36
TTACCAAGGTGAAAGGTCCTTGATGCACGCCTTG	1.03	1.02	-0.388	1.06	-1.03	3.88	5.66	6.39	4.88	6.09	2.49	4.34	-0.24	0.133	0.166	1.1	-0.666	2.31	-0.838	1.93
ACAGACAGGTGATGAAGGTAAGTCAGGCTATCAT	-0.11	-0.19	-0.349	-0.143	-0.155	0.0808	0.554	-0.245	-0.266	-0.536	0.134	0.289	0.49	-0.485	-0.00799	-0.348	-0.234	-0.203	0.26	0.27
TAGCCTAGGTCATGGGGCCAGTATAGTACGCATC	4.54	3.52	0.182	2.77	0.0614	4.31	3.62	3.29	0.919	2.66	1.84	3.72	0.968	-0.401	3.22	2.19	-0.641	3.54	0.443	3.94
CAAACTAGGTCAAAGGTCACAGTCGAGCCAACCA	8.05	6.81	4.49	7.06	2.03	7.83	13.8	11.1	13.2	13.2	8.58	9.39	3.19	2.73	4.25	6.88	1.29	8.53	1.9	5.89
AGTCAAAGTTCAGGATGAGGTAACGTAAAGCACG	4.14	3.93	1.07	2.02	0.238	3.58	4.66	4.92	2.26	3.84	0.224	2.35	0.915	0.721	2.23	3.14	1.49	3.09	0.768	4.37
CTTCCAAGGTCATAGGAGGTCAGTGAAGACAGAT	7.67	7.56	6.46	6	1.51	6.02	5.71	6.17	2.87	4.89	3.59	4.67	1.93	1.31	4.55	6.93	4.92	6.14	3.57	5.42
TAGCCTAGCTCATGCGGGCCAGTATAGTGTCGGC	-2.69	-1.21	-0.957	-1.4	-1.43	-1.23	-0.395	-1.21	-0.899	-0.925	-0.92	-0.527	-0.361	-0.899	-1.61	-1.02	-0.998	-1.04	-0.996	-1.16
CCTAGTTGGTAAAGGTCACACACGCTATAGGTAC	6.25	5.71	4.56	5.64	2.13	5.93	5.47	6.3	4	5.63	1.96	4.31	1.8	2.57	5.56	5.79	2.18	6.31	3.99	5.22
